Source: PubChem BioAssay AID1159580 (chemical genetic matrix, 2015)
The whole screen tested about 5,500 compounds, of which about 2,000 (36%) were called active. Another 18% or so got no clear call; they are omitted. No stated cut-off is given here; in the data, active means normalized growth mostly below about 0.91 (no sharp cut-off); inconclusive means no clear call, values can overlap the other calls; inactive means mostly above about 0.92. The list shows a part of the results.

Test: chemical genetic growth profiling, strain panel (AID 1159580);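 further: tested at 20 µM; growth read once vehicle control cultures reached saturation at 30 °C; 1 = growth at the plate median or of vehicle wells; lower values mean less growth of the strain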
Conditions: growth OD

Measured: normalized growth

CCCCC(CC)CN1CN(CC(CC)CCCC)CC(C)(N)C1 (centres undefined)
active: S. cerevisiae deletion strains, locus YJR043C, strain POL32, hits give low values 0.37 | S. cerevisiae deletion strains, locus YJR075W, strain HOC1, hits give low values 0.372 | S. cerevisiae deletion strains, locus YKL160W, strain elf1, hits give low values 0.373 | S. cerevisiae deletion strains, locus YKL190W, strain CNB1, hits give low values 0.445 | S. cerevisiae deletion strains, locus YKR001C, strain vps1, hits give low values 0.0669 | S. cerevisiae deletion strains, locus YKR026C, strain gcn3, hits give low values 0.059 | S. cerevisiae deletion strains, locus YKR091W, strain srl3, hits give low values 0.0561 | S. cerevisiae deletion strains, locus YLL001W, strain dnm1, hits give low values 0.0613 | S. cerevisiae deletion strains, locus YLL026W, hits give low values 0.0554 | S. cerevisiae deletion strains, locus YLL041C, strain sdh2, hits give low values 0.0528 | S. cerevisiae deletion strains, locus YLR027C, strain aat2, hits give low values 0.0535 | S. cerevisiae deletion strains, locus YLR039C, strain RIC1, hits give low values 0.352 | S. cerevisiae deletion strains, locus YLR058C, strain SHM2, hits give low values 0.525 | S. cerevisiae deletion strains, locus YLR102C, strain apc9, hits give low values 0.832 | S. cerevisiae deletion strains, locus YLR221C, strain rsa3, hits give low values 0.0576 | S. cerevisiae deletion strains, locus YLR258W, strain gsy2, hits give low values 0.0568 | S. cerevisiae deletion strains, locus YLR262C, strain YPT6 (second series), hits give low values 0.0741 | S. cerevisiae deletion strains, locus YLR262C, strain YPT6, hits give low values 0.269 | S. cerevisiae deletion strains, locus YLR268W, strain sec22, hits give low values 0.484 | S. cerevisiae deletion strains, locus YLR320W, strain mms22, hits give low values 0.0732 | S. cerevisiae deletion strains, locus YLR330W, strain CHS5, hits give low values 0.437 | S. cerevisiae deletion strains, locus YLR342W, strain FKS1 (second series), hits give low values 0.254 | S. cerevisiae deletion strains, locus YLR342W, strain FKS1, hits give low values 0.0622 | S. cerevisiae deletion strains, locus YLR357W, strain rsc2, hits give low values 0.114 | S. cerevisiae deletion strains, locus YLR370C, strain arc18, hits give low values 0.0656 | S. cerevisiae deletion strains, locus YLR371W, strain rom2, hits give low values 0.23 | S. cerevisiae deletion strains, locus YLR384C, strain iki3, hits give low values 0.0552 | S. cerevisiae deletion strains, locus YLR418C, strain cdc73, hits give low values 0.153 | S. cerevisiae deletion strains, locus YML016C, strain PPZ1, hits give low values 0.743 | S. cerevisiae deletion strains, locus YML032C, strain rad52, hits give low values 0.407 | S. cerevisiae deletion strains, locus YML120C, strain ndi1, hits give low values 0.0565 | S. cerevisiae deletion strains, locus YML124C, strain tub3, hits give low values 0.692 | S. cerevisiae deletion strains, locus YMR058W, strain fet3, hits give low values 0.0601 | S. cerevisiae deletion strains, locus YMR078C, strain ctf18, hits give low values 0.802 | S. cerevisiae deletion strains, locus YMR125W, strain sto1, hits give low values 0.0743 | S. cerevisiae deletion strains, locus YMR129W, hits give low values 0.0564 | S. cerevisiae deletion strains, locus YMR205C, strain PFK2, hits give low values 0.0816 | S. cerevisiae deletion strains, locus YMR223W, strain ubp8, hits give low values 0.316 | S. cerevisiae deletion strains, locus YMR231W, strain pep5, hits give low values 0.0615 | S. cerevisiae deletion strains, locus YMR263W, strain SAP30, hits give low values 0.489 | S. cerevisiae deletion strains, locus YMR307W, strain GAS1, hits give low values 0.162 | S. cerevisiae deletion strains, locus YNL067W, strain RPL9B, hits give low values 0.605 | S. cerevisiae deletion strains, locus YNL071W, strain lat1, hits give low values 0.058 | S. cerevisiae deletion strains, locus YNL128W, strain TEP1, hits give low values 0.288 | S. cerevisiae deletion strains, locus YNL153C, strain GIM3, hits give low values 0.356 | S. cerevisiae deletion strains, locus YNL209W, strain ssb2, hits give low values 0.0575 | S. cerevisiae deletion strains, locus YNL233W, strain BNI4, hits give low values 0.26 | S. cerevisiae deletion strains, locus YNL248C, strain rpa49, hits give low values 0.0852 | S. cerevisiae deletion strains, locus YNL307C, strain MCK1, hits give low values 0.262 | S. cerevisiae deletion strains, locus YNL322C, strain KRE1 (second series), hits give low values 0.0601 | S. cerevisiae deletion strains, locus YNL322C, strain KRE1, hits give low values 0.336 | S. cerevisiae deletion strains, locus YNR049C, strain mso1, hits give low values 0.0593 | S. cerevisiae deletion strains, locus YNR052C, strain pop2, hits give low values 0.0951 | S. cerevisiae deletion strains, locus YOL006C, strain TOP1, hits give low values 0.196 | S. cerevisiae deletion strains, locus YOL147C, strain pex11, hits give low values 0.497 | S. cerevisiae deletion strains, locus YOR001W, strain rrp6, hits give low values 0.0714 | S. cerevisiae deletion strains, locus YOR061W, strain CKA2, hits give low values 0.583 | S. cerevisiae deletion strains, locus YOR069W, strain VPS5, hits give low values 0.736 | S. cerevisiae deletion strains, locus YOR070C, strain gyp1, hits give low values 0.0567 | S. cerevisiae deletion strains, locus YOR080W, strain dia2, hits give low values 0.0601 | S. cerevisiae deletion strains, locus YOR083W, strain WHI5, hits give low values 0.0602 | S. cerevisiae deletion strains, locus YOR106W, strain vam3, hits give low values 0.0665 | S. cerevisiae deletion strains, locus YOR136W, strain idh2, hits give low values 0.607 | S. cerevisiae deletion strains, locus YOR144C, strain elg1, hits give low values 0.662 | S. cerevisiae deletion strains, locus YOR184W, strain ser1, hits give low values 0.325 | S. cerevisiae deletion strains, locus YOR265W, strain rbl2, hits give low values 0.0536 | S. cerevisiae deletion strains, locus YOR270C, strain vph1, hits give low values 0.0981 | S. cerevisiae deletion strains, locus YOR290C, strain snf2, hits give low values 0.0607 | S. cerevisiae deletion strains, locus YOR316C, strain cot1, hits give low values 0.863 | S. cerevisiae deletion strains, locus YPL051W, strain arl3, hits give low values 0.0603 | S. cerevisiae deletion strains, locus YPL055C, strain LGE1, hits give low values 0.189 | S. cerevisiae deletion strains, locus YPL078C, strain atp4, hits give low values 0.0642 | S. cerevisiae deletion strains, locus YPL106C, strain sse1, hits give low values 0.0997 | S. cerevisiae deletion strains, locus YPL240C, strain hsp82, hits give low values 0.0539 | S. cerevisiae deletion strains, locus YPL241C, strain CIN2, hits give low values 0.733 | S. cerevisiae deletion strains, locus YPR119W, strain clb2, hits give low values 0.627 | S. cerevisiae deletion strains, locus YPR163C, strain tif3, hits give low values 0.178 | S. cerevisiae deletion strains, locus YPR167C, strain met16, hits give low values 0.533 | S. cerevisiae deletion strains, strain wtn01, hits give low values 0.425 | S. cerevisiae strains, strain wild type, hits give low values 0.21
inactive: S. cerevisiae deletion strains, locus YKL009W, strain mrt4, hits give low values 0.939 | S. cerevisiae deletion strains, locus YKL068W, hits give low values 1.01 | S. cerevisiae deletion strains, locus YKL085W, strain MDH1 (second series), hits give low values 0.994 | S. cerevisiae deletion strains, locus YKL085W, strain MDH1, hits give low values 0.994 | S. cerevisiae deletion strains, locus YNL250W, strain rad50, hits give low values 1.01 | S. cerevisiae deletion strains, locus YNL271C, strain bni1, hits give low values 0.997 | S. cerevisiae deletion strains, locus YNL298W, strain CLA4, hits give low values 1.01 | S. cerevisiae deletion strains, locus YOL012C, strain htz1 0.192 | S. cerevisiae deletion strains, locus YPR141C, strain kar3, hits give low values 1.01
